Source: PubChem BioAssay (National Center for Advancing Translational Sciences (NCATS))
NTMT1 inhibitor: Primary qHTS for Inhibitors of N-terminal methyltransferase 1 (NTMT1): MTaseGlo Assay; N-terminal Xaa-Pro-Lys N-methyltransferase 1 (Homo sapiens), Q9BV86; NTMT1 MTase-Glo SAH luminescence, purified enzyme; Potency, µM (top dose mostly 114 µM), inactives show top-dose activity change, negative = inhibition, actives largely listed as inhibitors; 59,000 compounds, 2.5% hits; AID 1645870, 2021;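 note: potency is the fitted concentration of half-maximal effect; plate controls were DMSO vehicle for no effect and no enzyme for full effect; nearly all actives have a fitted effect of over 65% in size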
Target sequence (Q9BV86 whole entry, looked up): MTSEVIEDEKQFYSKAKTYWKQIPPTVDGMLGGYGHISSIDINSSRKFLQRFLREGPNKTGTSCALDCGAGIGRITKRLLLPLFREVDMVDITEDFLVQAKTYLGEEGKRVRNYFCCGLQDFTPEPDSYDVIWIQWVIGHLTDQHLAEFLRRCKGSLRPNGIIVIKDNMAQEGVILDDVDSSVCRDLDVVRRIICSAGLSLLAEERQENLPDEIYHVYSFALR
p53null 32C kill: qHTS Screen for Compounds that Selectively Target Cancer Cells with p53 Mutations: Cytotoxicity of p53 Null Cells at the Permissive Temperature; H1299-neo p53 null cells, ATP luminescence, 24 h, 32C; Potency, µM (titrated, usually from 46.1 µM), for the others: top-dose activity change, negative = cytotoxicity, most hits filed as cytotoxic; 55,000 compounds, 0.62% hits; AID 903, 2007;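 note: potency is the fitted concentration of half-maximal effect; 0% = DMSO only and -100% = full killing by 100 µM tamoxifen; nearly all actives have a fitted effect of over 55% in size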
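H1299-neo (p53 null) cells, 600/well, treated 24 h at 32C with compound up to 46 uM; ATPlite luminescence viability, normalized to DMSO and 100 uM tamoxifen; AC50 by Hill fit.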
GALC G270D up: A Novel Cell-Based Assay to Identify Small Molecules for B -Galactocerebrosidase; 145M-Twi-hGALC-G270D cells (Twitcher mouse brain line with human GALC G270D), HMU-beta-Gal fluorescence, 48 h; Potency, µM (titrated, usually from 57.5 µM), actives largely listed as activators; 45,000 compounds, 0.1% hits; note: potency is the fitted concentration of half-maximal effect; 0% is about no effect; nearly all actives have a fitted effect of over 65% in size
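Live 145M-Twi cells (Twitcher mouse brain-derived, GALC-null) stably expressing human GALC-G270D, with a wild-type GALC line, were compound-treated. Residual GALC activity was then read as fluorescence from 0.1 mM final HMU-β-gal at pH 5.2; higher signal means activation.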
DRV1 agonist: qHTS for Agonists of Human Resolvin D1 Receptor DRV1. Probable G-protein coupled receptor 32 (Homo sapiens), O75388. CHO-K1 GPR32 beta-arrestin PathHunter luminescence, 90 min; zero percent set by DMSO-only wells. activation, % at 76.9 µM. 48,000 compounds, 2.5% hits;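 active = activation of at least 60% and not above a set upper limit, about 1 call in 100 departs from these limits; inconclusive = activation of 40% to 60%, or above that upper limit; inactive = activation under 40%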; note: 0% is about no effect
Target sequence (O75388 whole entry, looked up): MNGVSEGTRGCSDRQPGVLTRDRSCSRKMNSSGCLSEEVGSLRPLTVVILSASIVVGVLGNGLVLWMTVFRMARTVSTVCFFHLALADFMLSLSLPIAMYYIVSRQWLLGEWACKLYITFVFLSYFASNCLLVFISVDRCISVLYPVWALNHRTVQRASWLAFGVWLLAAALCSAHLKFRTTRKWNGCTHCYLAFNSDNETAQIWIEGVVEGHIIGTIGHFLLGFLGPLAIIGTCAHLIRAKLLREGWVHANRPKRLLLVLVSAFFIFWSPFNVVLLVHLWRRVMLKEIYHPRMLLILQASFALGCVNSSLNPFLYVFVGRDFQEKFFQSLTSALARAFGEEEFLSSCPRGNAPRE
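PathHunter enzyme-fragment complementation, CHO-K1 GPR32 stable line; 2,500 cells/well, overnight attach; cpd 90 min 37 °C 5% CO2; detection reagent 1 h RT; chemiluminescence. DMSO = EC0.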
FH mod: Identification of activators of human fumarate hydratase by quantitative high-throughput screening; Fumarate hydratase, mitochondrial (Homo sapiens), P07954; FH coupled MDH/diaphorase resazurin fluorescence, 15 min; Potency, µM (top dose mostly 79.9 µM), inactives show at the highest dose activity change, negative = inhibition, actives largely listed as inhibitors; AID 1347055, 2019; 54,000 compounds, 0.22% hits; note: potency is the fitted concentration of half-maximal effect; % is set by controls: 0 for no effect and ±100 for the full control effect; the screen sought activators but most active calls are inhibition curves; nearly all actives have a fitted effect of over 45% in size
p53null 39C kill: qHTS Screen for Compounds that Selectively Target Cancer Cells with p53 Mutations: Cytotoxicity of p53 Null Cells at the Nonpermissive Temperature; Potency, µM (top dose mostly 46.1 µM), inactives show at the highest dose activity, negative = cell killing, usual class: cytotoxic; 55,000 compounds, 0.97% hits; H1299 p53-null (neo) cells, 39C, ATPlite viability, 24 h;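 note: potency is the fitted concentration of half-maximal effect; 0% = DMSO only and -100% = full killing by 100 µM tamoxifen; nearly all actives have a fitted effect of over 50% in size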
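H1299 lung cancer cells, p53-null (H1299-neo) or expressing p53 A138V (H1299-p53A138V), were plated overnight at 37C, then exposed to compounds at up to 46 uM for 24 hr at 39C. Viability was read by ATP-based luminescence.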
Active calls of the source: *; i = inactive; ? = inconclusive; . = no result shown; ! = a repeat was not active; [ ] = another dose, or the depositor's remark. Hits are enriched below; roughly 3.9% of the tested compounds scored in any of these assays. Unless noted, calls come from the whole dose curve; as a rule, active = well fitted curve in the direction sought with a large enough effect; inconclusive = small, poorly fitted or top-dose-only effect, or another doubt; inactive = no such curve, though single readings can be large; an effect the other way counts as inactive or inconclusive.

SMILES	NTMT1 inhibitor	p53null 32C kill	GALC G270D up	DRV1 agonist	FH mod	p53null 39C kill
O=C(Cn1nc(-c2ccc(OC(F)(F)F)cc2)ccc1=O)NCCc1ccccc1	11%	.	.	.	.	.
COc1ccc(-c2nc3ccccc3n2Cc2ccc(Cl)cc2)cc1	-13%	56%	i	0	-38%	4µM*
COC(=O)C1=CO[C@@H](O[C@@H]2O[C@H](CO)[C@@H](O)[C@H](O)[C@H]2O)[C@H]2[C@@H]1CC(OC)O[C@@H]2C (stereo partly drawn)	-17%[29.8 µM]	.	.	.	0%[53.3 µM]	.
Cc1oc(-c2ccc(C(=O)NCCC(C)C)cc2)nc1CN1CCc2ccccc21	2%	14%	i	-1	-14%	-18%
COc1ccc(NC(=O)CN2C(=O)C(C)(C)c3ccccc32)cc1Cl	-2%	-2%	i	103*	-18%	6%
CN1CCN(C2=Nc3ccccc3Oc3ccc(Cl)cc32)CC1	-3%[57.5 µM]	.	i	-29	-5%[53.3 µM]	.
CC(=O)Nc1ccc(NC(=O)c2oc3ccc4c(c3c2C)C(=O)CC(C)(C)O4)cc1	-18%	4µM*	i	20	-23%	3.2µM*
Cc1ccc(S(=O)(=O)N2CCC(n3c(C)nc4cccnc43)CC2)c(C)c1	-1%	-7%	i	?	-19%	-5%
COc1cc2nc(N3CCN(C)CC3)nc(NCCN(C)C)c2cc1OC	4%	.	.	.	.	.
COc1ccc(N2CCN(c3nc4ccccc4n4c(C)nnc34)CC2)cc1	79µM*	5%	i	-18	0%	6%
CCCCN(C)CC(O)Cn1cc(/C=C/C(=O)c2ccc(OCC)cc2)c2ccccc21 (stereo not drawn)	-23%	?	i	17	-21%	5µM*
COc1cc(NC(=O)c2ccc(-c3ccc(Cl)cc3)o2)cc(OC)c1	23%	.	.	.	-3%[53.3 µM]	.
N#CC1=C2SCN(C3CCCCC3)CN2C(=O)CC1c1ccc(Cl)cc1 (stereo not drawn)	25µM*	-1%	i	35	-27%	-13%
CCC(=O)N1c2ccccc2CC1C(=O)NCCCN1CCN(c2ccc(F)cc2)CC1 (stereo not drawn)	89µM*	-3%	i	0	-25%	-16%
CCOc1ccc2nc3cc(N)ccc3c(N)c2c1	20µM*	.	i	44	-10%[53.3 µM]	.
CC(C)c1c2cc(-c3ccnc(NC4CCC(NC5CCOCC5)CC4)n3)ccc2nn1C (stereo not drawn)	45µM*	.	.	.	-1%	.
CCCCS(=O)(=O)NC(Cc1ccc(OCCCCC2CCNCC2)cc1)C(=O)O (stereo not drawn)	3%[57.5 µM]	.	.	.	9%	.
CN(C)Cc1ccc(S(=O)(=O)n2ccc(/C=C/C(=O)NO)c2)cc1	-3%	.	.	.	.	.
Cc1ccc(S(=O)(=O)Nc2cccc(-c3ccc(N4CCCC4)nn3)c2)c(C)c1	.	18%	.	-5	.	31%
N#Cc1cnc2cnc(NCc3cccnc3)cc2c1Nc1ccc(F)c(Cl)c1	?	.	.	.	0%	.
NC(=O)c1ccc(-c2nc(-c3ccc4c(c3)OCCO4)c(-c3ccccn3)[nH]2)cc1	?	.	.	.	28%[53.3 µM]	.
CO[C@H]1C=CC=C(C)C(=O)NC2=CC(=O)C(NCCN(C)C)=C(C[C@@H](C)C[C@H](OC)[C@@H](O)[C@@H](C)C=C(C)[C@@H]1OC(N)=O)C2=O	27µM*	.	.	.	-18%[53.3 µM]	.
O=c1cc2nc(-c3ccccc3F)nc(SCc3ccc(Br)cc3)n2[nH]1	-10%	0%	i	108*	?	33%
COc1cc(CNc2ccc3[nH]c(=O)[nH]c3c2)ccc1OCc1ccc(F)cc1Cl	?	-14%	i	11	-10%	-29%
COc1cc2oc(=O)c(CC(=O)NCCc3ccccc3F)c(C)c2cc1OC	.	6%	.	77*	.	-3%
SMILES	NTMT1 inhibitor	p53null 32C kill	GALC G270D up	DRV1 agonist	FH mod	p53null 39C kill
Cc1cc(Nc2cccc(C(F)(F)F)c2)ncn1	-18%	-5%	i	5	-5%	-12%
CCc1ccc(-n2nnc(-c3nsc(NC(=O)c4ccccc4Cl)n3)c2C)cc1	-2%	38%	i	105*	5%	8%
O=C(c1ccccc1Cl)N1CCC(c2nc3ccccc3s2)CC1	9%	-5%	i	78*	-3%	4%
COc1cc(=C2C=c3ccccc3=N2)[nH]/c1=C/c1[nH]c(C)cc1C	40µM*	.	.	.	.	.
Cn1cnc(S(=O)(=O)N2CCC(C(=O)N3CCN(c4cccc(C(F)(F)F)c4)CC3)CC2)c1	-5%	0%	i	-6	-21%	14%
Cc1nc2cccnc2n1C1CCN(C(=O)Nc2ccccc2)CC1	-13%	2%	i	1	-2%	-7%
Cc1cccc(-n2cnc3cc(C(=O)N4CCC(Br)CC4)ccc32)c1	2%[57.5 µM]	.	.	.	.	.
CC(=O)c1ccc(S(=O)(=O)Nc2cccc(-c3ccc(N4CCCCC4)nn3)c2)cc1	.	10µM*	.	2	.	7.9µM*
COc1ccc(C(=O)O)cc1Nc1nc2ccc(C)cc2n2cnnc12	71µM*	-2%	i	-10	?	7%
Cc1cc(Nc2cccc(Cl)c2)nc2ccc(NC(=O)c3cncc(Br)c3)cc12	11%	-18%	i	-26	-25%	20µM*
CCN(c1ccccc1)S(=O)(=O)c1nnc(NC(=O)c2ccco2)s1	6%	?	i	23	8%	1µM*
CC1CCN(C(c2ccc(F)cc2)c2ccc(C(C)C(=O)O)cc2-c2ccc(C(F)(F)F)cc2)CC1 (stereo not drawn)	1%[57.5 µM]	.	.	.	-24%	.
CSc1ccc(/C=C/c2nc3ccccc3n2S(=O)(=O)c2ccc(F)c(C)c2)cc1	16µM*	7.9µM*	i	23	-20%	10µM*
Cn1ccc2c(OCC(=O)Nc3ccc(OC(F)(F)F)cc3)cccc2c1=O	0%	-9%	i	36	-14%	1%
CN1CCN(CCCN2c3ccccc3Sc3ccc(C(F)(F)F)cc32)CC1	?	.	i	64*!	?	.
COc1ccc(C(=O)Nc2cccc(-c3cn4ccsc4n3)c2)c(OC)c1	-2%	?	i	-12	-16%	-27%
Brc1c(Br)c(Br)c2n[nH]nc2c1Br	11µM*	.	.	28	32µM*	.
